Reference: PubChem BioAssay AID1159580 (chemical genetic matrix, 2015)
Several values for one entry are separate records, joined by “and”; a condition that tells them apart may be missing. Identical values can stand only once. Hit rate of the full screen: of about 5,500 compounds, about 2,000 (36%) were called active. Roughly 18% stayed inconclusive and do not appear here. Cut-off read from the data, not from the text of the source: active = normalized growth mostly below about 0.91 (no sharp cut-off); inconclusive = no clear call, values can overlap the other calls; inactive = mostly above about 0.92. Some of the results follow.

Assay: chemical genetic growth profiling, strain panel (AID 1159580);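 note: tested at 20 µM; growth read once vehicle control cultures reached saturation at 30 °C; 1 = growth at the plate median or of vehicle wells; lower values mean less growth of the strain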
Details: S. cerevisiae deletion strains, growth OD

Measured: normalized growth

NCCCN
inactive: locus YAL021C, strain ccr4, hits give low values 1.02 | locus YAL026C, strain drs2, hits give low values 0.984 | locus YAL030W, strain snc1, hits give low values 0.989 | locus YBL061C, strain skt5, hits give low values 0.989 | locus YBR009C, strain hhf1, hits give low values 0.988 | locus YBR021W, strain FUR4, hits give low values 0.996 | locus YBR023C, strain chs3, hits give low values 0.982 | locus YBR171W, strain sec66, hits give low values 0.957 | locus YBR229C, strain ROT2, hits give low values 0.99 | locus YBR231C, strain swc5, hits give low values 0.984 | locus YBR279W, strain paf1, hits give low values 1 | locus YCL011C, strain gbp2, hits give low values 0.973 | locus YCL016C, strain dcc1, hits give low values 1 | locus YCL029C, strain bik1, hits give low values 0.984 | locus YCL061C, strain MRC1, hits give low values 1.01 | locus YCL069W, strain vba3, hits give low values 0.973 | locus YCR088W, strain abp1, hits give low values 0.982 | locus YDL005C, strain med2, hits give low values 0.977 | locus YDL035C, strain GPR1, hits give low values 1.03 | locus YDL040C, strain nat1, hits give low values 0.986 | locus YDL074C, strain BRE1, hits give low values 1.01 | locus YDL101C, strain DUN1, hits give low values 0.994 | locus YDL185W, strain tfp1, hits give low values 0.983 | locus YDL192W, strain arf1, hits give low values 0.998 | locus YDR001C, strain nth1, hits give low values 0.99 | locus YDR069C, strain doa4, hits give low values 0.987 | locus YDR101C, strain arx1, hits give low values 0.976 | locus YDR137W, strain rgp1, hits give low values 1.02 | locus YDR159W, strain sac3, hits give low values 0.961 | locus YDR162C, strain NBP2, hits give low values 1.01 | locus YDR195W, strain ref2 0.981 | locus YDR297W, strain sur2, hits give low values 0.996 | locus YDR318W, strain mcm21, hits give low values 1.01 | locus YDR334W, strain swr1, hits give low values 0.962 | locus YDR335W, strain msn5, hits give low values 0.987 | locus YDR388W, hits give low values 0.993 | locus YDR392W, strain spt3, hits give low values 0.964 | locus YDR502C, strain sam2, hits give low values 0.997 | locus YEL003W, strain gim4, hits give low values 0.976 | locus YEL037C, strain rad23, hits give low values 0.98 | locus YEL061C, strain CIN8 (second series), hits give low values 0.965 | locus YEL061C, strain CIN8, hits give low values 0.997 | locus YER015W, strain faa2, hits give low values 0.992 | locus YER016W, strain bim1, hits give low values 0.989 | locus YER110C, hits give low values 0.979 | locus YER111C, strain swi4, hits give low values 0.964 | locus YER155C, strain BEM2 (second series), hits give low values 0.966 | locus YER155C, strain BEM2, hits give low values 0.982 | locus YER167W, strain BCK2, hits give low values 0.989 | locus YFR010W, strain ubp6, hits give low values 0.958 | locus YGL078C, strain dbp3, hits give low values 0.999 | locus YGL086W, strain mad1, hits give low values 0.983 | locus YGL167C, strain pmr1, hits give low values 0.983 | locus YGL173C, strain kem1, hits give low values 0.972 | locus YGL227W, strain vid30, hits give low values 0.986 | locus YGL240W, strain doc1, hits give low values 0.979 | locus YGL248W, strain PDE1, hits give low values 1.01 | locus YGL253W, strain hxk2, hits give low values 0.968 | locus YGR078C, strain PAC10, hits give low values 1 | locus YGR135W, strain pre9, hits give low values 1.01 | locus YGR252W, strain gcn5, hits give low values 1.08 | locus YHR013C, strain ard1, hits give low values 0.972 | locus YHR027C, strain rpn1, hits give low values 1.01 | locus YHR030C, strain SLT2, hits give low values 0.997 and 0.973 | locus YHR079C, strain IRE1 (second series), hits give low values 0.994 | locus YHR079C, strain IRE1, hits give low values 0.976 | locus YHR094C, strain hxt1, hits give low values 0.979 | locus YHR129C, strain ARP1, hits give low values 1 | locus YHR142W, strain chs7, hits give low values 0.976 | locus YHR200W, strain rpn10, hits give low values 0.993 | locus YIL066C, strain RNR3, hits give low values 0.995 | locus YIL073C, strain SPO22, hits give low values 1.06 | locus YIL125W, strain kgd1, hits give low values 0.991 | locus YIR030C, strain dcg1, hits give low values 0.992 | locus YJL092W, strain hpr5, hits give low values 0.969 | locus YJL095W, strain BCK1 (second series), hits give low values 0.984 | locus YJL095W, strain BCK1, hits give low values 1.05 and 1.04 | locus YJL115W, strain asf1, hits give low values 0.956 | locus YJL129C, strain trk1, hits give low values 0.995 | locus YJL134W, strain LCB3, hits give low values 1 | locus YJL154C, strain vps35, hits give low values 0.981 | locus YJL164C, strain tpk1, hits give low values 1.01 | locus YJL166W, strain qcr8, hits give low values 0.989 | locus YJL168C, strain set2, hits give low values 0.983 | locus YJL187C, strain SWE1 (second series), hits give low values 1.01 | locus YJL187C, strain SWE1, hits give low values 1 | locus YJR043C, strain POL32, hits give low values 1.03
